Results on one sequence are retold here after publication PMC7862700, “An all-to-all approach to the identification of sequence-specific readers for epigenetic DNA modifications on cytosine”.

What all share (assay): DAPPL (digital affinity profiling via proximity ligation, sequencing); 10 mM Tris-HCl pH 7.5, 50 mM NaCl, 1 mM DTT, 4% glycerol, room temperature, 30 min; GST-TFs on glutathione beads, 16-mer random dsDNA library, 0.1% formaldehyde crosslink after washing; high values mean tight binding
The target of experiment [1] is T1, FEV (Homo sapiens, UniProt Q99581 1-238).
T1 sequence: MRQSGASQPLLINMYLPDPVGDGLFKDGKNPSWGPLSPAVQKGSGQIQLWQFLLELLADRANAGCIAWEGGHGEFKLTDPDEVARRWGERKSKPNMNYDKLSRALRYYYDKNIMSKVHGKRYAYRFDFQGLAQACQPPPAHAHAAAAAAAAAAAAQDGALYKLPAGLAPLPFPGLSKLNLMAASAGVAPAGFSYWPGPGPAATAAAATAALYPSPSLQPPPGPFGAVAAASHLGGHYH
As to conditions: protein: recombinant; tags: N-terminal GST; dsDNA, one strand shown. A digest of the protocol:
(§1)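 Human transcription factors were made in yeast as GST fusions, captured on glutathione beads and barcoded with DNA. With a tag-only sample included, the pool was incubated with 200 nmole of a random double-stranded 16-mer DNA library in Tris/NaCl/DTT/glycerol buffer at room temperature for 30 min, then crosslinked with 0.1% formaldehyde after washing, ligated by proximity, amplified and sequenced. For binding signal, each hexamer's read frequency for a factor is divided by its frequency for the tag-only sample.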

Experiment [2] addresses ETV5 (Homo sapiens, UniProt P41161 1-510). As to conditions: protein: recombinant; tags: N-terminal GST; dsDNA, one strand shown. Summed up:
as §1

Experiment [3] concerns the target HSF1 (Homo sapiens, UniProt Q00613 1-529). As to conditions: protein: recombinant; tags: N-terminal GST; chain copies: 3; dsDNA, one strand shown. A digest of the protocol: as §1
Experiment [4] concerns the target T2, SPIC (Homo sapiens, UniProt Q8N5J4 1-248).
T2 sequence: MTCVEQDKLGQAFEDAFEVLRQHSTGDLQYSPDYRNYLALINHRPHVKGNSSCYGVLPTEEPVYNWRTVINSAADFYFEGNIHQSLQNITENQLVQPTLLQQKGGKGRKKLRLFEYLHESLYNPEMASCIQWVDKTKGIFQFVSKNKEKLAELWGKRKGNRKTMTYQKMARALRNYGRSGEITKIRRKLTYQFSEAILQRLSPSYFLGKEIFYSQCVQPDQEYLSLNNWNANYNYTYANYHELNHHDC
As to conditions: protein: recombinant; tags: N-terminal GST; dsDNA, one strand shown. A digest of the protocol: as §1

For experiment [5], the target named is ELF4 (Homo sapiens, UniProt Q99607 1-663). As to conditions: protein: recombinant; tags: N-terminal GST; dsDNA, one strand shown. Summed up:
as §1

The target in experiment [6] is T3, ELK4 (Homo sapiens, UniProt P28324-2 1-405).
T3 sequence: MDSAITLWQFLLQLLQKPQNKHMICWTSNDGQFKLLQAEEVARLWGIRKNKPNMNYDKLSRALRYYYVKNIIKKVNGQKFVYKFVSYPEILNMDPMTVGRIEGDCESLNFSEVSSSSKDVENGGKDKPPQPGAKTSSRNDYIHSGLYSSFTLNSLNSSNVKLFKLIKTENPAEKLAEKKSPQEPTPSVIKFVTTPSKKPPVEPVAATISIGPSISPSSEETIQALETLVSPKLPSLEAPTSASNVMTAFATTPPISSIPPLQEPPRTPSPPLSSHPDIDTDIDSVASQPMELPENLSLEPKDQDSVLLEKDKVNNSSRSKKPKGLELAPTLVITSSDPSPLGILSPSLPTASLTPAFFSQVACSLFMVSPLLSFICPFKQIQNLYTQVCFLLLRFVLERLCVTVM
As to conditions: protein: recombinant; tags: N-terminal GST; dsDNA, one strand shown. A digest of the protocol: as §1

In experiment [7] the target is T4, ETV2 (Homo sapiens, UniProt O00321 1-342).
T4 sequence: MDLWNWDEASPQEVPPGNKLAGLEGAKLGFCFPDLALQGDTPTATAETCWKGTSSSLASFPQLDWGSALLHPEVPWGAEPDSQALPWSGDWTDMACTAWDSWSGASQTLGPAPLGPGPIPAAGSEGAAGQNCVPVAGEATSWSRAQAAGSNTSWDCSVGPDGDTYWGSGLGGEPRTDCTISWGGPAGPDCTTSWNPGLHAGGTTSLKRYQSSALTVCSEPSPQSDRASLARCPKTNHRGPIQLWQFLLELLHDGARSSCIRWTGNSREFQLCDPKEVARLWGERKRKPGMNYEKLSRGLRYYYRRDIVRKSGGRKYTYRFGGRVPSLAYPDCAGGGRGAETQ
As to conditions: protein: recombinant; tags: N-terminal GST; dsDNA, one strand shown. A digest of the protocol: as §1

Experiment [8] concerns the target T5, ELF3 (Homo sapiens, UniProt P78545 1-371).
T5 sequence: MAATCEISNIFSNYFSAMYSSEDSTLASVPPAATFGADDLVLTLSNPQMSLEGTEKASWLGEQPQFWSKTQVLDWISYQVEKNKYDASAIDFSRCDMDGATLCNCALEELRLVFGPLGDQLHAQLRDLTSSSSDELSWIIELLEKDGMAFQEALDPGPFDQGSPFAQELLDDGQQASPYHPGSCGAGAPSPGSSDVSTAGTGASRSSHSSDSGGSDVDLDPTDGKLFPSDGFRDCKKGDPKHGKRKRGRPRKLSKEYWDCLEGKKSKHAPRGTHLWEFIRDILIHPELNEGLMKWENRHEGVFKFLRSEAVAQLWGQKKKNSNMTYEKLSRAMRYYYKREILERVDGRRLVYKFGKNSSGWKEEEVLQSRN
As to conditions: protein: recombinant; tags: N-terminal GST; dsDNA, one strand shown. Summed up:
as §1

Experiment [9] deals with CRX (Homo sapiens, UniProt O43186 1-299). As to conditions: protein: recombinant; tags: N-terminal GST; dsDNA, one strand shown. Summed up:
as §1

Experiment [10] has as its target ETV1 (Homo sapiens, UniProt P50549 1-477). As to conditions: protein: recombinant; tags: N-terminal GST; dsDNA, one strand shown. Summed up: as §1
Experiment [11] addresses T6, ERF (Homo sapiens, UniProt P50548 1-548).
T6 sequence: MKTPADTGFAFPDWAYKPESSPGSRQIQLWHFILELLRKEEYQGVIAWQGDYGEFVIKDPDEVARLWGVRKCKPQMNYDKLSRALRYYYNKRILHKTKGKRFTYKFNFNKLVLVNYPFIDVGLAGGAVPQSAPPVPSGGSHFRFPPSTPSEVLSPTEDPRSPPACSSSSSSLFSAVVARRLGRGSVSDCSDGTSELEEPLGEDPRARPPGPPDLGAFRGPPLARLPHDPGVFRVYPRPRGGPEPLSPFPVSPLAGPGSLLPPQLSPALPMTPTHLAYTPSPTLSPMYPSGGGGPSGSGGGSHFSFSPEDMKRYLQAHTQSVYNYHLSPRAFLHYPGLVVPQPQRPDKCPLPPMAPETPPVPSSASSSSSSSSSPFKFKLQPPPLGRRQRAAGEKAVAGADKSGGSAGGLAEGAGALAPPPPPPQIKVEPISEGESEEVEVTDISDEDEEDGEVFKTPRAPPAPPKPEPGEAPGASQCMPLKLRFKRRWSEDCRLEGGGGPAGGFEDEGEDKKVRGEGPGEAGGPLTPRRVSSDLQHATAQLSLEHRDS
As to conditions: protein: recombinant; tags: N-terminal GST; dsDNA, one strand shown. Summed up: as §1

The target in experiment [12] is T7, ETV3L (Homo sapiens, UniProt Q6ZN32 1-361).
T7 sequence: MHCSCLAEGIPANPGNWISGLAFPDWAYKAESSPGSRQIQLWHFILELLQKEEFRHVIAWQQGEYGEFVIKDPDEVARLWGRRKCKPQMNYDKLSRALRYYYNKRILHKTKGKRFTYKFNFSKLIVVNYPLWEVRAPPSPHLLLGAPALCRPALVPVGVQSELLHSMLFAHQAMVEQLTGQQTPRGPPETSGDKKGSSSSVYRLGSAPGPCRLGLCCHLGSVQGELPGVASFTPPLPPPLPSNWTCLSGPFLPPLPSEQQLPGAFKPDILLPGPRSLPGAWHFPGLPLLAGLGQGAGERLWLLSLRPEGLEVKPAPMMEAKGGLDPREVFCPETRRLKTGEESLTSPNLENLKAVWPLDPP
As to conditions: protein: recombinant; tags: N-terminal GST; dsDNA, one strand shown. A digest of the protocol: as §1

Experiment [13] deals with T8, ETS2 (Homo sapiens, UniProt P15036 1-469).
T8 sequence: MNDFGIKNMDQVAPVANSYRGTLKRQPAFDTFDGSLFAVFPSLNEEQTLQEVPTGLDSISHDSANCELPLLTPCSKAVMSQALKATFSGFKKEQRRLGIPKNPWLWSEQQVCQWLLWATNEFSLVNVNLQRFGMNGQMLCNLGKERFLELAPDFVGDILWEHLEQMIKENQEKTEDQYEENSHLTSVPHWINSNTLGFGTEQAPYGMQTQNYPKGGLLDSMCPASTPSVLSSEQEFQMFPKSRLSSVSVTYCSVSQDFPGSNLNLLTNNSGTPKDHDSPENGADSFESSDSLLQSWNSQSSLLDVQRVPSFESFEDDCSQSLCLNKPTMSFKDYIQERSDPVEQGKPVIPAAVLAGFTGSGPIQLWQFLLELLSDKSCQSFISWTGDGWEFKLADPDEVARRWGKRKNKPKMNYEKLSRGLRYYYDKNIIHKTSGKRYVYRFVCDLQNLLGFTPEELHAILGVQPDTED
As to conditions: protein: recombinant; tags: N-terminal GST; dsDNA, one strand shown. A digest of the protocol: as §1

In experiment [14] the target is T9, SPDEF (Homo sapiens, UniProt O95238 1-335).
T9 sequence: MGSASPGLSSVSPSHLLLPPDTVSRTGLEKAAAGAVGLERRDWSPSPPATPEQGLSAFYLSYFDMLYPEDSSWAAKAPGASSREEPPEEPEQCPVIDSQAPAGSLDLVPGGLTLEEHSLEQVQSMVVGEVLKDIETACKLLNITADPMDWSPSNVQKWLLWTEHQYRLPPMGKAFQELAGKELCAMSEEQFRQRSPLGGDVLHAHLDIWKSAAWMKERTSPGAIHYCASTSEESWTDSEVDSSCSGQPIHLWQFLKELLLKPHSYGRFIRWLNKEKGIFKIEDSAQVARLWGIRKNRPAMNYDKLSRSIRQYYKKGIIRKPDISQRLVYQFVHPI
As to conditions: protein: recombinant; tags: N-terminal GST; dsDNA, one strand shown. Summed up: as §1

Experiment [15] deals with T10, ETV7 (Homo sapiens, UniProt Q9Y603 1-341).
T10 sequence: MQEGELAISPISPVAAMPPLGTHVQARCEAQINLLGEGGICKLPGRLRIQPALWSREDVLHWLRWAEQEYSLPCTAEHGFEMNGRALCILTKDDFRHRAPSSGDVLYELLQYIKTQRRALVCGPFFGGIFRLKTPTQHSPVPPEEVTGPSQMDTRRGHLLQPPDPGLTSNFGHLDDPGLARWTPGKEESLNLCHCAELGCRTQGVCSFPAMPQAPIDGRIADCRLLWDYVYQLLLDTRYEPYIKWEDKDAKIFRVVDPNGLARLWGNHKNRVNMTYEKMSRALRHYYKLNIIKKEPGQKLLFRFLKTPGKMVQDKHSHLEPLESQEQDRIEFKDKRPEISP
As to conditions: protein: recombinant; tags: N-terminal GST; dsDNA, one strand shown. A digest of the protocol:
as §1

Experiment [16] deals with T11, ELF5 (Homo sapiens, UniProt Q9UKW6-2 1-255).
T11 sequence: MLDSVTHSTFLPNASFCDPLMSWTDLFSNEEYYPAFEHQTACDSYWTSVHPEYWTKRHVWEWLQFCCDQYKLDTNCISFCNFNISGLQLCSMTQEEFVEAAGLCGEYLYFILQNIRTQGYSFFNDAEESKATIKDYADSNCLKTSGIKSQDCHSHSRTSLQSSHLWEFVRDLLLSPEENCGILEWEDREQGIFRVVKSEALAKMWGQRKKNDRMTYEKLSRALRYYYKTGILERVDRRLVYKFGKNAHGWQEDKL
As to conditions: protein: recombinant; tags: N-terminal GST; dsDNA, one strand shown. Summed up:
as §1

Experiment [17] addresses T12, ETV3 (Homo sapiens, UniProt P41162-2 1-143).
T12 sequence: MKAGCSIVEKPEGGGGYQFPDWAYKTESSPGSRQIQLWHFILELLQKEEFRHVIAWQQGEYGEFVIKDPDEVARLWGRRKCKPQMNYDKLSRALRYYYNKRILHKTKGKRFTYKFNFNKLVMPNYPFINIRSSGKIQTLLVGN
As to conditions: protein: recombinant; tags: N-terminal GST; dsDNA, one strand shown. A digest of the protocol: as §1

The target of experiment [18] is ETV6 (Homo sapiens, UniProt P41212 1-452). As to conditions: protein: recombinant; tags: N-terminal GST; dsDNA, one strand shown. A digest of the protocol: as §1
ETV6, sequence (P41212 whole entry): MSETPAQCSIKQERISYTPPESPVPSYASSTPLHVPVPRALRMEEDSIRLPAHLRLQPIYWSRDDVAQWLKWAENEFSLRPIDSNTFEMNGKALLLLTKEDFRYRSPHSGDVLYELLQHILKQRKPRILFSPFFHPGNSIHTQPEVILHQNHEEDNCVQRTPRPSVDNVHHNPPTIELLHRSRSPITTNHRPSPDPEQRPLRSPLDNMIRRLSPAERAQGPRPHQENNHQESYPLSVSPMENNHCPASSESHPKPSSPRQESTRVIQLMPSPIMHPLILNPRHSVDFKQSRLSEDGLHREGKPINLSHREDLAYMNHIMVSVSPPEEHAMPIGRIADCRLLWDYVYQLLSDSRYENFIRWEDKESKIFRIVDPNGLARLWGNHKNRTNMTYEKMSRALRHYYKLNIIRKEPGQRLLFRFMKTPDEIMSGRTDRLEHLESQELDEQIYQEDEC

ETV5, sequence (P41161 whole entry): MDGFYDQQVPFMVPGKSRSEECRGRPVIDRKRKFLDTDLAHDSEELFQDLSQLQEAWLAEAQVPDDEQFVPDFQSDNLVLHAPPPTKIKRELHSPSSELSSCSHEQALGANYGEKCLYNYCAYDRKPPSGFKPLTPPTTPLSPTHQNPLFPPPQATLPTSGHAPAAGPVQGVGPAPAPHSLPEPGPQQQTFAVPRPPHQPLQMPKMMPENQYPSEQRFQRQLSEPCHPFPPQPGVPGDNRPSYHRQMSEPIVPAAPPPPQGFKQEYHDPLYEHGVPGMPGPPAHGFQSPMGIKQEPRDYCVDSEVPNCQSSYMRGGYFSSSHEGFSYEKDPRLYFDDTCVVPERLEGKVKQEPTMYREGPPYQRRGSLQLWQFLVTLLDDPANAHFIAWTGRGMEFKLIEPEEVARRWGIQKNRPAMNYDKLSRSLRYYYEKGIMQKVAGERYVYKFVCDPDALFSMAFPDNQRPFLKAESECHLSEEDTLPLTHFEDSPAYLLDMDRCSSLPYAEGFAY
CRX, sequence (O43186 whole entry): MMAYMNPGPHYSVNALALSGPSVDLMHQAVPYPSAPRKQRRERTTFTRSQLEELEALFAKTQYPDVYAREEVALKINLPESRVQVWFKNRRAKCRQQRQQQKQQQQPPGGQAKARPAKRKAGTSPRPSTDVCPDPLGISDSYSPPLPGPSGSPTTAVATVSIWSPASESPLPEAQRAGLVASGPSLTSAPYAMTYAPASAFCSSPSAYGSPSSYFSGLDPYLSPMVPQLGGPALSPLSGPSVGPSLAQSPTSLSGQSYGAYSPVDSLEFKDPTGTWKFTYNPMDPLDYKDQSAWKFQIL
HSF1, sequence (Q00613 whole entry): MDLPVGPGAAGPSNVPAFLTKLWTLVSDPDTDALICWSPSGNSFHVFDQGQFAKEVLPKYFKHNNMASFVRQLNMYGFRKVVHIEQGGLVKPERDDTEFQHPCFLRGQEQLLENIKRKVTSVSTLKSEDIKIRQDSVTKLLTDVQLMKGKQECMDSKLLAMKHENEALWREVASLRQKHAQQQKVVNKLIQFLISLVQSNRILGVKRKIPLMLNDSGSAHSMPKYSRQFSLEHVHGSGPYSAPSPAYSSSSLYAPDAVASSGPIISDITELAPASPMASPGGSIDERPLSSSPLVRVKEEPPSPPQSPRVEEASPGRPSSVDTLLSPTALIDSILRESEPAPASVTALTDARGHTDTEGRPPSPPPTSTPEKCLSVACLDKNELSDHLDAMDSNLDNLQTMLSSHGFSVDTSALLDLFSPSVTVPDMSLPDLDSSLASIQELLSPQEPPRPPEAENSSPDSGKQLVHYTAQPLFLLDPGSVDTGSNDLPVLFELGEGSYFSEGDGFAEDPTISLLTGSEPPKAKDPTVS
ETV1, sequence (P50549 whole entry): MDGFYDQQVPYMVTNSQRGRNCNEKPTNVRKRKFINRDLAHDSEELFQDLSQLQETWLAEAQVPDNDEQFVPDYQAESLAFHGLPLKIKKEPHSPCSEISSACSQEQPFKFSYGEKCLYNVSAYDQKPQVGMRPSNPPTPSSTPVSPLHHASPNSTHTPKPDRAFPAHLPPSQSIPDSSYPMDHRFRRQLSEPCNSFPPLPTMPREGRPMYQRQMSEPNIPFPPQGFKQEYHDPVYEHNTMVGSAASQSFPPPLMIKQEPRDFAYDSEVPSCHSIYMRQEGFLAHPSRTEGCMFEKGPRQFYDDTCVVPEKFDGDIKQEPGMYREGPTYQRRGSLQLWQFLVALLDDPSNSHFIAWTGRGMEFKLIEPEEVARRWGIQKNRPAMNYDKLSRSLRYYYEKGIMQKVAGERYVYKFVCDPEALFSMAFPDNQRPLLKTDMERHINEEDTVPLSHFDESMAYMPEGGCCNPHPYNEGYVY
ELF4, sequence (Q99607 whole entry): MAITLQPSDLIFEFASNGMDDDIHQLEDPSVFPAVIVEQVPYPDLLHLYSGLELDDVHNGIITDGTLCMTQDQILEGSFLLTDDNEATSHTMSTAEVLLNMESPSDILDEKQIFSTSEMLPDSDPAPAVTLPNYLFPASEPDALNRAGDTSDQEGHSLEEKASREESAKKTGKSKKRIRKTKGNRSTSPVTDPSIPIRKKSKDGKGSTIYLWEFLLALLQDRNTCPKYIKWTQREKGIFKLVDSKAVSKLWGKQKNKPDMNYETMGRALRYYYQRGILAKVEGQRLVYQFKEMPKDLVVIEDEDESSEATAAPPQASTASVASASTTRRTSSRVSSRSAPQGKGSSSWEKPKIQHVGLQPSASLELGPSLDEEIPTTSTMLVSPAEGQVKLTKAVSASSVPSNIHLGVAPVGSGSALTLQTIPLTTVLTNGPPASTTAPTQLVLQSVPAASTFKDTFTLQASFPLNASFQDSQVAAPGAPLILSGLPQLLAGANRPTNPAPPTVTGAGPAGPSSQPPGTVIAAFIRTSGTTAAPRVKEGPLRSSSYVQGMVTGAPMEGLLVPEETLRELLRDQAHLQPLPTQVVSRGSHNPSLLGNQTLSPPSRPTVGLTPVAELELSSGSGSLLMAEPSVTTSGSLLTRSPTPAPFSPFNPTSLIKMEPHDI

With TAATTG, the binding signal in experiment [1] is 1.32 fold enrichment (6-mer frequency, TF over GST control); in experiment [2], 1.4 fold enrichment (6-mer frequency, TF over GST control); in [3], 1.42 fold enrichment (6-mer frequency, TF over GST control); in experiment [4], 1.31 fold enrichment (6-mer frequency, TF over GST control); in experiment [5] it was 1.36 fold enrichment (6-mer frequency, TF over GST control); in [6], 1.35 fold enrichment (6-mer frequency, TF over GST control). In addition, the binding signal is 1.44 fold enrichment (6-mer frequency, TF over GST control) in [7]; 1.49 fold enrichment (6-mer frequency, TF over GST control) in experiment [8]; 1.82 fold enrichment (6-mer frequency, TF over GST control) in experiment [9]; 1.35 fold enrichment (6-mer frequency, TF over GST control) in [10]; 1.35 fold enrichment (6-mer frequency, TF over GST control) in experiment [11]; 1.37 fold enrichment (6-mer frequency, TF over GST control) in experiment [12]. Moreover, the binding signal in experiment [13] was 1.42 fold enrichment (6-mer frequency, TF over GST control); in experiment [14], 1.22 fold enrichment (6-mer frequency, TF over GST control); in experiment [15], 1.44 fold enrichment (6-mer frequency, TF over GST control); in experiment [16], 1.37 fold enrichment (6-mer frequency, TF over GST control); in experiment [17], 1.34 fold enrichment (6-mer frequency, TF over GST control); in experiment [18], 1.42 fold enrichment (6-mer frequency, TF over GST control).
